KB-3-1 tox – KB-3-1 parental cell cytotoxicity | KB-3-1 viability, CellTiter-Glo ATP luminescence, 72 h | Potency, µM (doses to about 46.1 µM), actives largely listed as cytotoxic | 400,000 tested, 1.4% active; also: % is scaled to controls: 0 for no effect and ±100 for the full control effect; nearly all actives have a fitted effect of over 60% in size
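Parental KB-3-1 adenocarcinoma cells in phenol-red-free DMEM with 10% FBS were pin-treated with compounds at several concentrations, incubated 72 h at 37 °C, and viability read by CellTiter-Glo luminescence; concentration-effect curves were fitted after normalization.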
ELG1 repair inh – inhibitors of ELG1-dependent DNA repair in HEK293T cells; HEK293T ELG1-luciferase reporter, luminescence, 16 h; DNA damage induced by 5-fluorouridine; Potency, µM (titrated, usually from 46.1 µM), without a hit: at the top dose activity change, negative = inhibition, actives largely listed as inhibitors; 330,000 tested, 2.3% active; also: % is scaled to controls: 0 for no effect and ±100 for the full control effect; nearly all actives have a fitted effect of over 55% in size
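Step one: seed 2,000 cells per well. Step two: pin-transfer compound or DMSO alongside 5-fluorouridine. Step three: incubate 16 hr, 37 °C, 5% CO2. Step four: add ONE-Glo, wait 30 min, read luminescence.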
MCF10A rereplic – inducers of DNA re-replication in MCF 10A breast cells; MCF 10A DNA re-replication, Hoechst nuclear intensity, 48 h; Potency, µM (highest dose often 46.1 µM), without a hit: at the highest dose activity, positive = re-replication, most hits filed as activators; 350,000 tested, 2.9% active; also: % of control where 0% means no effect; nearly all actives have a fitted effect of over 50% in size
SW480 rerep – inducers of DNA re-replication in SW480 colon cancer cells; SW480 DNA re-replication, Hoechst DNA content imaging, 48 h; Potency, µM (top dose mostly 46.1 µM), inactives show top-dose re-replication activation, most hits filed as activators; 340,000 tested, 1.8% active; AID 624297; also: % of control where 0% means no effect; nearly all actives have a fitted effect of over 55% in size
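SW480 cells exposed to compounds for 48 hr at 37 C, 5% CO2, then Hoechst-stained 40 min. Nuclear DNA content imaged by fluorescence scanning (405 nm excitation, 500-530 nm emission); re-replication scored as increased high-intensity nuclei.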
KB-V1 MDR tox – kills drug-selected multidrug resistant KB-V1 cells; KB-V1 MDR cells viability, CellTiter-Glo, 72 h; Potency, µM (highest dose often 46.1 µM), usual class: cytotoxic; 400,000 tested, 3.4% active; AID 1347076; also: % is scaled to controls: 0 for no effect and ±100 for the full control effect; nearly all actives have a fitted effect of over 60% in size
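Potencies derive from concentration-effect curves fitted to normalized luminescence (CellTiter-Glo) of KB-V1 cells treated for 72 h at 37 degrees C in phenol-red-free DMEM containing 10% FBS.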
The depositor's hits bear a star; i = inactive; ? = inconclusive; . = not tested or not shown; [ ] = dose if it differs, or a comment. This is a sample that favours compounds with a hit; in the whole collection about 8.1% have one here. Calls follow the shape of the dose curve; as a rule, active = well fitted curve in the direction sought with a large enough effect; inconclusive = small, poorly fitted or top-dose-only effect, or another doubt; inactive = no such curve, though single readings can be large; an effect the other way counts as inactive or inconclusive. Potency is read from the fitted curve at half-maximal effect.

SMILES	KB-3-1 tox	ELG1 repair inh	MCF10A rereplic	SW480 rerep	KB-V1 MDR tox
Cc1ccc(-n2c(C)cc(C(=O)CSc3nncs3)c2C)cc1	23µM*	?	-2%	-2%	?
COc1ccc(S(=O)(=O)N2Cc3ccccc3CC2C(=O)Nc2nccs2)cc1OC (stereo not drawn)	i	?	13%	-1%	?
O=C(N/N=C/c1ccccn1)c1c[nH]c2ccccc12	i	?	2%	-5%	i
CC1(C(=O)NCc2ccco2)Cc2c(-c3cccc(C(F)(F)F)c3)ccnc2O1 (stereo not drawn)	6.5µM*	.	.	.	?
OCCC1CN(CCCc2ccccc2)CCN1Cc1ccccc1 (stereo not drawn)	i	-15%	-9%	-14%	i
CC(=O)NC(CC(C)C)C(=O)NC(Cc1ccccc1)C(=O)CCl (stereo not drawn)	i	.	8.2µM*	17%	i
C=CCN1C(=O)/C(=C/c2ccc(O)cc2)S/C1=N/c1nccs1	i	-19%	23µM*	5%	i
O=C(NCc1ccc(F)cc1)c1cnc(Cl)c(Cl)c1	i	22%	-7%	1%	i
CCc1ccc2nc(N3C(=O)c4oc5ccccc5c(=O)c4C3c3ccc(OC)c(OC)c3)sc2c1 (stereo not drawn)	.	1%	.	.	.
COc1cccc(Nc2nc(Nc3ccc(Cl)c(C(=O)O)c3)nc(C)c2[N+](=O)[O-])c1	i	16%	12%	-13%	i
CCOC(=O)N1CCc2c(sc3c2C(=O)NC(c2ccccc2)N3)C1 (stereo not drawn)	?	9%	?	9.2µM*	i
CN(Cc1ccco1)c1ncnc2ccc(-c3ccc4c(c3)OCO4)cc12	i	?	25%	0%	i
COc1ccc(S(=O)(=O)N2CCC(C(=O)NN3CCCCC3)CC2)cc1	i	.	.	.	i
CCN(CC(=O)Nc1c(F)cccc1F)C(=O)CCCc1nc2ccccc2c(=O)[nH]1	i	16%	6%	-2%	i
CN(C)c1cccc(/C=C(\C#N)c2ccccc2)c1	5.8µM*	?	?	?	?
COc1cccc(NC(=O)Nc2nc(SC)ns2)c1	i	?	4%	?	?
CC(C)(Oc1ccc(Cl)cc1)C(=O)N1CCN(C(=O)c2ccco2)CC1	?	4%	-4%	-5%	i
Cn1cc(/C=C/c2cc[n+](C)cc2)c2cc(Cl)ccc21	0.92µM*	?	13µM*	11µM*	i
COc1ccc([N+](=O)[O-])cc1NC(=O)Nc1cccc(Cl)c1	5.2µM*	?	0%	?	2.9µM*
CCOc1ccc(-n2c(=O)c3ccccc3c3ccccc3c2=O)cc1	i	11%	17%	?	i
CCNc1nc(N)c(C(=C(C#N)C#N)c2ccccc2)s1	i	-8%	20µM*	?	i
CCN(CC)C(=O)Oc1ccc2c(=O)c(-c3ccccc3)coc2c1	i	?	-15%	6%	21µM*
CCOc1cc(N2CCOCC2)c(OCC)cc1NC(=O)COC(=O)c1ccccc1C	i	?	11%	-9%	i
CN1CCN(c2nc(-c3ccc(Cl)cc3Cl)nc3ccccc23)CC1	i	-5%	-3%	-5%	?
COc1ccc(CN2C(=O)c3cccc4cccc2c34)cc1F	i	0%	21µM*	?	?
SMILES	KB-3-1 tox	ELG1 repair inh	MCF10A rereplic	SW480 rerep	KB-V1 MDR tox
COC(=O)[C@@]12C[C@@H](CC(=O)NCCCCc3ccccc3)C(=O)N(Cc3cccc4ccccc34)C1=CCC(C)(C)C2	?	.	.	.	18µM*
CCOC(=O)c1c(C)cc2c(CO)n[nH]c(=O)c2c1C	i	.	.	.	0.82µM*
COCCNC(=O)c1cnn2c(C(F)(F)F)cc(-c3ccc4c(c3)OCO4)nc12	i	?	?	-1%	2.1µM*
O=C(O)CSc1nnc(-c2cc3ccccc3o2)n1-c1ccccc1	i	4%	-3%	0%	?
Cc1cccn2c(=O)c3cc(C(=O)NC4CCCCC4)c(=N)n(Cc4ccccc4)c3nc12	?	-8%	2.1µM*	2.3µM*	?
CSC1=C(C#N)C(c2ccc(Cl)cc2)C2=C(CC(C)(C)CC2=O)N1 (stereo not drawn)	?	18µM*	?	21%	21µM*

Screening results as filed in PubChem.
